# Results: PubChem BioAssay (Tox21)
# Inconclusive results are not listed. Entries that show only a call come without a potency. Activity calls are given as the source filed them. Calls come from the whole dose curve; as a rule, active = well fitted cell-killing curve with a large enough effect in the repeat runs; inconclusive = weak or mixed curves, or effect the other way; inactive = no such curve, though single readings can be large or run the other way.
# Experiment: qHTS assay to identify small molecule antagonists of the retinoid-related orphan receptor gamma (ROR-gamma) signaling pathway - cell viability counter screen (AID 1159520); note: nearly all actives have a fitted effect of over 50% in size
# Conditions: Tet-on RORgamma CHO cells viability, ATP luminescence, 16 h; series mostly up to 92.4 µM
# Source text: U.S. Tox21 Program National Center for Advancing Translational Sciences [NCATS] NIH Chemical Genomics Center [NCGC] U.S. Environmental Protection Agency [EPA] National Institutes of Environmental Health Sciences [NIEHS] National Toxicology Program [NTP] U.S. Food and Drug Administration [FDA] Tox21 Assay Overview: Nuclear steroid hormone receptors are involved in many biological processes including inflammatory responses, cell proliferation, and apoptosis. Environmental factors or compounds disrupting these nuclear receptor pathways and gene expression may promote susceptibility to immunotoxicants and autoimmune diseases. One important group of these expression factors are the retinoid-related orphan receptors. To assess compounds that may interfere with the retinoid-related orphan receptor gamma (ROR-gamma) transcription factor, a cell-based luciferase assay was used. The CHO cell-based assay utilizes a TET-inducible ROR expression factor and ROR response element-LUC reporter gene. Reporter gene activity was induced using Doxycycline Hyclate and measured after 16 hr incubation. Tet-on ROR gamma CHO cells were used to screen against the Tox21 10K compound library for cytotoxicity by measuring the viability of the cells based on the quantitation of the ATP.
# Tox21 Assay Protocol Summary: Tet-on ROR gamma CHO cells were dispensed at 1,000 cells in 4 uL of culture medium per well into white wall/solid bottom 1536-well plates using a Multidrop Combi (Thermo Scientific, Waltham, MA) dispenser. Following incubation at 37 C and 5% CO2 for 4 hr, 23 nL of compounds dissolved in DMSO, positive controls or DMSO only were transferred by a Pintool station (Kalypsys, San Diego, CA) and after 2 hr incubation at 37 C, one ul of 1 uM (final concentration) of Doxycycline Hyclate was added to all the wells by using a Flying Reagent Dispenser (FRD) (Aurora Discovery, San Diego, CA). After 16 hr incubation at 37 C and 5% CO2, 5 uL of CellTiter-Glo reagent (Promega Corporation, Madison, WI) was added to each assay plate using FRD. After 30 min incubation at room temperature, luminescence was quantified on a ViewLux plate reader (Perkin Elmer, Waltham, MA).
# Potency is the fitted concentration of half-maximal effect.
row,SMILES,Potency
1,CCN(CC)CC(=O)Nc1c(C)cccc1C(=O)OC,inactive
2,CC1CCC(C(C)CS)CC1S (stereo not given),inactive
3,CCN(CC)C(=O)/C(C#N)=C/c1cc(O)c(O)c([N+](=O)[O-])c1,inactive
4,CCCCC[C@H](O)/C=C/[C@H]1[C@H](O)CC(=O)[C@@H]1C/C=C\CCCC(=O)O,inactive
5,CC(C)c1ccc(C(=O)N=C(N)N)cc1S(C)(=O)=O,inactive
6,CC(CCc1ccc(O)cc1)NCCc1ccc(O)c(O)c1 (stereo not given),inactive
7,CN1C(CSCC(F)(F)F)Nc2cc(Cl)c(S(N)(=O)=O)cc2S1(=O)=O (stereo not given),inactive
8,CNCc1ccc(NC(=O)c2c[nH]c3c2C(=O)CCC3)cc1,inactive
9,CC(C)N(C)C,inactive
10,CCCCCCCCCCCCCCCC(=O)OCC,inactive
11,O=C1CC[C@@H](C(=O)O)N1,inactive
12,O=c1[nH]c2cc(C(F)(F)F)c(N3CCOCC3)cc2n(CP(=O)(O)O)c1=O,inactive
13,CS(=O)(=O)c1ccc([C@@H](C[C@H]2CCC(=O)C2)C(=O)Nc2cnccn2)cc1Cl,inactive
14,CC(C)(C)CCCCCCOC(=O)c1ccccc1C(=O)OCCCCCCC(C)(C)C,inactive
15,O=C(c1ccccc1)C1CCC1,inactive
16,Cc1ccc(N(CCO)CCO)cc1,inactive
17,CNC1CCCN(c2c(F)cc3c(=O)c(C(=O)O)cn(C4CC4)c3c2OC)C1 (stereo not given),inactive
18,Nc1c(Cl)cc(Cl)cc1[N+](=O)[O-],inactive
19,[Cl][Nd]([Cl])[Cl],inactive
20,C[C@@H]1[C@H](O)[C@@H](C)/C=C/C=C\C=C\C=C\C=C\C=C\C=C\[C@H](O[C@@H]2O[C@H](C)[C@@H](O)[C@H](N)[C@@H]2O)C[C@@H]2O[C@](O)(C[C@@H](O)C[C@@H](O)[C@H](O)CC[C@@H](O)C[C@@H](O)CC(=O)O[C@H]1C)C[C@H](O)[C@H]2C(=O)O (stereo in doubt),inactive

row,SMILES,Potency
1,O=C(CCS)OCC(COC(=O)CCS)(COC(=O)CCS)COC(=O)CCS,inactive
2,CN1CCCN(C(c2ccccc2)c2ccc(Cl)cc2)CC1 (stereo not given),inactive
3,COc1ccc(C(=O)NCc2ccc(OCCN(C)C)cc2)cc1OC,inactive
4,CC(=O)N[C@@H](Cc1ccc(O)cc1)C(=O)O,inactive
5,CC1=CC[C@@]23C[C@@H]1C(C)(C)[C@@H]2CC[C@H]3C,inactive
6,CC(C)OC(=O)c1ccccc1C(=O)OC(C)C,inactive
7,CC/C=C\C/C=C\C/C=C\CCCCCCCC(=O)OCC,inactive
8,Cc1cc(CCCOc2c(C)cc(-c3noc(C(F)(F)F)n3)cc2C)on1,inactive
9,CSCC[C@H](NC(=O)[C@H](Cc1c[nH]c2ccccc12)NC(=O)CCNC(=O)OC(C)(C)C)C(=O)N[C@@H](CC(=O)O)C(=O)N[C@@H](Cc1ccccc1)C(N)=O,inactive
10,CCCCCCC(O)CCCCCCCCCCC(=O)OC (stereo not given),inactive
11,CC(C)CC(O)CC(C)C,inactive
12,CC(=O)OC(C)C[N+](C)(C)C (stereo not given),inactive
13,CCCCCc1ccco1,inactive
14,CCN(CC)c1cccc(O)c1,inactive
15,CO[C@@H]1[C@@H](OC)[C@H](C)[C@@](O)(CC(=O)O)O[C@H]1[C@H](C)[C@H]1O[C@@]2(CC[C@@](C)([C@H]3CC[C@@](C)([C@@H]4O[C@@H]([C@H]5O[C@](C)(O)[C@H](C)C[C@@H]5C)C[C@@H]4OC4C[C@H](OC)[C@@H](OC)[C@H](C)O4)O3)O2)C[C@H](O)[C@H]1C (stereo not given in full),9.44 µM (active)
16,O=[N+]([O-])C1(Br)COCOC1,24.3 µM (active)
17,BrC(Br)C(Br)Br,inactive
18,CCCCCCCCCCCCCCCCCC(=O)OCC(CC)CCCC (stereo not given),inactive
19,O=C1c2ccccc2C(=O)c2c(O)ccc(O)c21,inactive
20,C=C(C)C(=O)OCCC(F)(F)C(F)(F)C(F)(F)C(F)(F)C(F)(F)C(F)(F)F,inactive
